Compounds with a hit are over-represented: about 1.4% of the library has one in this group of screens.
ERAP1 inh: blocks human ERAP1 aminopeptidase activity; inhibition, % at 10.7 µM; AID 652197; 340,000 tested, 0.15% active; Q9NZ08; recombinant ERAP1, Leu-AMC fluorescence, 60 min;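 active = mean replicate inhibition of at least 30%, or all replicates individually reaching that 30% level; inactive = mean below 30% and not every replicate reaching it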
PGC1a acetyl inh: PGC1a acetylation modulation, inhibitor mode; U2OS PGC1a acetylation, AlphaScreen anti-acetyl-lysine; with virally co-expressed GCN5 acetyltransferase; inhibition, % at 15.6 µM; 350,000 tested, 0.17% active; AID 651687;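 active = every replicate shows inhibition of at least 40%; inconclusive = mean inhibition at least 40% but some replicate below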
AF4-AF9 inh: MLL-AF4/AF9 protein interaction inhibition; P42568; AID 651704; 350,000 tested, 0.47% active; inhibition, % at 10 µM; AlphaScreen, biotin-AF4 peptide binding to FLAG-AF9;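 active = every replicate reaching a set inhibition limit, whatever the replicate mean, cut at about 25% in these data; inconclusive = mean inhibition reaches that limit but some replicates miss it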
GSIS activator: primary screen for activators of insulin secretion dependent on glucose, INS-1E cells, GLuc reporter luminescence. AID 743287. activation, % at 16.6 µM. INS-1E GLuc reporter insulin secretion, 2-3 h. 370,000 tested, 0.61% active;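 active = lowest replicate activation of at least 40%, so every replicate reaches that level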
RAD54 inh: inhibitors of human RAD54 branch migration. RAD54 Holliday junction branch migration, FAM/BHQ fluorescence. Q92698. inhibition, % at 10.4 µM. AID 602329. 360,000 tested, 0.14% active;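 active = mean normalized replicate activity at least 40 and at least half of replicates scoring 40 or more; inconclusive = only one of the two criteria met; inactive = mean below 40 and under half of replicates reaching 40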;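 also: inhibitors cause a drop in the FAM fluorescence signal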
RAD52 inh: blocks human RAD52 DNA annealing | recombinant RAD52 DNA annealing, FRET fluorescence | 360,000 tested, 0.46% active | inhibition, % at 18.7 µM | AID 651710 | P43351;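 active = every replicate showing at least 50% inhibition; inconclusive = mean inhibition at least 50% but not in every replicate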
Target sequence (P43351 whole entry, looked up): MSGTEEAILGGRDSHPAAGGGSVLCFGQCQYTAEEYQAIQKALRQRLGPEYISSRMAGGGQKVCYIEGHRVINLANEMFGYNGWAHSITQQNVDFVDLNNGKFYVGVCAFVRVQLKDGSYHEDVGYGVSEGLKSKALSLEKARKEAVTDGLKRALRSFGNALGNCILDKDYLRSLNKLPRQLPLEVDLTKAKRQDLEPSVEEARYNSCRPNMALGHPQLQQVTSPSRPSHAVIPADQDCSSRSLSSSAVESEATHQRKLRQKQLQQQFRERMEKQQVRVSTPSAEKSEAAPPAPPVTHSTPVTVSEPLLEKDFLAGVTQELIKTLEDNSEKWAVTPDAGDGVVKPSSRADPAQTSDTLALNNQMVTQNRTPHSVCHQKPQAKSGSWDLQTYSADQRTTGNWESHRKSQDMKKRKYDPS
AlphaScreen intf: interferes with the AlphaScreen assay signal | shares compounds with AF4-AF9 inh | AC50, µM (series often up to 12 µM) | AlphaScreen interference counter-screen, signal luminescence | 530 tested, 45% active; cut-off not given, nearly all actives have AC50 up to about 14 µM
A number is an active result; - = inactive; ? = inconclusive; . = not tested or not shown.

SMILES	ERAP1 inh	PGC1a acetyl inh	AF4-AF9 inh	GSIS activator	RAD54 inh	RAD52 inh	AlphaScreen intf
CCCNC(=O)N[C@@H]1CC[C@@H](CCn2cc(C3CCCC3)nn2)O[C@@H]1CO	-	-	-	-	-	-	.
O=C(C[C@H]1CC[C@@H](NC(=O)NC2CCCC2)[C@@H](CO)O1)NCc1ccc(F)cc1	-	-	-	-	-	-	.
Cc1ccc(C)c(OCCCCN2CCCCC2)c1	-	-	-	-	-	-	.
COc1cccc(NC(=O)N(C)C[C@@H]2OCc3cn(nn3)CCCC(=O)N([C@H](C)CO)C[C@@H]2C)c1	.	-	.	-	.	.	.
O=C(C[C@@H]1CC[C@@H]2[C@H](COC[C@H](O)CN2S(=O)(=O)c2ccccc2)O1)NCCN1CCCC1	-	.	-	-	.	-	.
c1cc2c3c(cccc3c1)NC(c1ccc3c(c1)OCO3)N2	-	-	34	-	-	-	-
Cc1c(C(=O)NCC(c2ccco2)N(C)C)oc2c(Cl)cccc12 (stereo not drawn)	-	.	?	-	-	-	-
COc1ccc2ccccc2c1-c1sc(Nc2ccccc2)n[n+]1-c1ccc(F)cc1	-	-	43	-	-	-	-
COc1ccc(NC(=O)N(C)C[C@@H]2OCCCC[C@H](C)Oc3ccc(NC(=O)Nc4ccc(F)cc4)cc3C(=O)N([C@@H](C)CO)C[C@@H]2C)cc1	-	-	-	-	-	-	.
COc1ccc2c3c([nH]c2c1)[C@H](CO)N(C(=O)c1cccnc1)CC31CCN(C(=O)NC(C)C)CC1	.	-	-	-	.	.	.
O=C(C[C@H]1CC[C@@H]2[C@H](COC[C@@H](O)CN2S(=O)(=O)c2ccccc2)O1)NCC1CCCCC1	-	-	39	.	-	94	-
COc1ccc2c3c(n(C)c2c1)[C@H](CO)N(C)CC31CCN(S(C)(=O)=O)CC1	.	.	.	-	.	.	.
COc1ccc(NCc2nn(CC(=O)c3ccc(Br)cc3)c3[n+]2CCCCC3)cc1	-	-	30	-	.	-	-
COc1ccccc1-c1ccc2c(c1)C(C)(Cc1cc(Cl)ccc1C(F)(F)F)C(=O)N2 (stereo not drawn)	-	.	-	-	-	-	.
COc1ccc(/C=C/c2ccc3ccccc3[n+]2C)cc1OC	.	-	.	.	-	.	.
COC(=O)C[C@@H]1C[C@@H]2c3cc(NC(=O)CN(C)C)ccc3O[C@@H]2[C@H](CO)O1	-	-	-	-	-	-	.
CC(=O)Nc1cccc2c1O[C@@H](CN(C)C(=O)NC(C)C)[C@@H](C)CN(C)C2=O	.	.	.	-	.	.	.
CCOc1cc2[nH]c(=S)n(Cc3ccc(C(=O)NCC(OC)OC)cc3)c(=O)c2cc1OCC	.	-	.	.	-	.	.
Cn1ccc2c(/C=C/c3ccc(F)cc3)cc3c(c21)C1CCC3C1 (stereo not drawn)	-	-	43.7	-	-	-	-
C=CCn1c(N2CCCCCC2)nc2c1c(=O)n(C)c(=O)n2C	.	-	-	.	-	.	.
Cc1nnc(Sc2cc(NCCO)c([N+](=O)[O-])c3nonc23)s1	-	.	-	-	.	-	.
O=C(Nc1ccc([N+](=O)[O-])cc1)N1CCCCCC1	-	.	-	-	-	-	.
Cc1cccc(S(=O)(=O)N2C[C@@H]3N[C@H](C2)C3c2ccc(-c3cccnc3)cc2)c1 (stereo partly drawn)	-	-	-	-	.	-	.
COc1ccc(-c2sc(Nc3ccccc3)n[n+]2-c2ccc(F)cc2)cc1Br	-	-	-	-	-	-	.
CCC(=O)N(C)C[C@H]1Oc2cc(C#Cc3ccncc3)ccc2S(=O)(=O)N([C@@H](C)CO)C[C@@H]1C	-	-	?	-	-	-	-
CCOc1ccc(NCc2cccn2-c2nnc(N3CCC(C(=O)NCCCN4CCCCC4CC)CC3)s2)cc1 (stereo not drawn)	-	-	38	-	-	-	11µM
CN1\C(=C/C=C/C=C/C=[N+](C)C)C(C)(C)c2ccccc21	-	.	41	.	.	-	9.8µM
S=C(NN=C(c1ccccc1)c1ccccn1)N(Cc1ccccn1)Cc1ccccn1	-	.	53.2	-	.	-	7.98µM
Fc1ccc(-[n+]2nc(Nc3ccccc3)sc2-c2c(Cl)cccc2Cl)cc1	-	-	34	-	-	-	-
CC(C)NC(=O)N(C)C[C@H]1Oc2c(NC(=O)C3CCOCC3)cccc2C(=O)N([C@@H](C)CO)C[C@@H]1C	-	-	-	-	-	-	.

From PubChem BioAssay
